Test results as given in article PMC4336329 (PLoS ONE, 2015).
Screen size: about 310,000 compounds; about 14,000 (4.5%) showed an effect of 50% or more. The effect is printed as a negative number. The sample holds strong results, similar compounds and a random draw of the others, so the mix is not that of the screen.

Molecular target: human ether-à-go-go-related gene (hERG) potassium channel (human, UniProt Q12809)
Assay: primary screen, population patch clamp on CHO cells stably expressing hERG; higher = less effect of the substance
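Further: peak tail current of the secondary pulse compared with the same well before compound.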

Sequence of human ether-à-go-go-related gene (hERG) potassium channel (Q12809 whole entry, looked up): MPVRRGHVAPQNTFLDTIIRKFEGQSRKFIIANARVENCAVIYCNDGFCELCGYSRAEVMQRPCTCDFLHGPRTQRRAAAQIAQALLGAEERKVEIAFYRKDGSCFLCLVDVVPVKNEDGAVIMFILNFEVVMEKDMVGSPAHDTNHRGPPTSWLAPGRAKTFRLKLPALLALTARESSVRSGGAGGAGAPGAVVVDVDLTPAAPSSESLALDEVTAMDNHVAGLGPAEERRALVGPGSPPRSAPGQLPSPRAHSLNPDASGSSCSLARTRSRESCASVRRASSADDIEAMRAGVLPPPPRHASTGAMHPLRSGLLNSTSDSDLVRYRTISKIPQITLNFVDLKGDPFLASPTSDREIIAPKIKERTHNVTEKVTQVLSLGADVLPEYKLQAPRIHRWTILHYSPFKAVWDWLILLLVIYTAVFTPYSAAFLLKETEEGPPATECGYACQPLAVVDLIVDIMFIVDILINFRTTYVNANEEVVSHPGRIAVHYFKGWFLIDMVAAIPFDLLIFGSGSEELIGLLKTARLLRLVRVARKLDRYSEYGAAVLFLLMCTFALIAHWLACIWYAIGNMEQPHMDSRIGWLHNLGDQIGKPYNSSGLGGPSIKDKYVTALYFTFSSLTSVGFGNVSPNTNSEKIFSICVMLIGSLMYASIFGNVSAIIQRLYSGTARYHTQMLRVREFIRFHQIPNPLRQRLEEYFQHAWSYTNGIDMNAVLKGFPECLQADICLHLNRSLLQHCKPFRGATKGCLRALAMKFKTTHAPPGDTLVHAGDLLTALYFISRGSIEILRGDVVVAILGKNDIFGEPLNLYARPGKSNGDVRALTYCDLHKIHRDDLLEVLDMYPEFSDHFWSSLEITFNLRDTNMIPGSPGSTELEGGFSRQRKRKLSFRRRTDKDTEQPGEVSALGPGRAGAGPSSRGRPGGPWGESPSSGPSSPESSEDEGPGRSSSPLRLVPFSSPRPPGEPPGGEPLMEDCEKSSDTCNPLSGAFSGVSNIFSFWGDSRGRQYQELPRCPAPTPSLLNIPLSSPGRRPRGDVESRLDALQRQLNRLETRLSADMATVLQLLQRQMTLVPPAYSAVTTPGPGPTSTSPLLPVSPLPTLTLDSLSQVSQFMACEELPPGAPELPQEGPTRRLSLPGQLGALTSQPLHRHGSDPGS

Row | SMILES | hERG current change (%, negative = inhibition) at 10uM [%]
1 | O=C(c1sc2ccccc2c1Cl)N1CCN(c2ccccn2)CC1 | -68.7
2 | COc1cc(O)oc1C=Nc1ccccc1 | -18.3
3 | CN(C)C(N)=NCCC[C@H](N)C(=O)O.Cl | 9.67
4 | COCCn1c(-c2ccc(F)cc2)nc2cccnc21 | 12.1
5 | Cc1ccc(NC2CCCN(C(=O)c3snnc3C)C2)cc1C (stereo not drawn) | 0.46
6 | CC1=NN(C(N)=S)C(=O)C1N=Nc1ccccc1C(=O)O (stereo not drawn) | 22.1
7 | CCC(=O)Oc1ccc2c(C)cc(=O)oc2c1C | 0.0333
8 | CC1=NN(/C(=N\c2nnc(C)s2)Nc2ccccc2)[C@H](c2ccc(C)cc2)S1 | -13.5
9 | O=C(O)C1CCCCC1C(=O)NCCCN1CCOCC1 (stereo not drawn) | -1.05
10 | COc1ccc(-c2nn(C)c(=O)c3ccccc23)cc1NC(=O)Cn1nc(-c2ccccc2)c2ccccc2c1=O | 5.06
11 | O=C(Cn1ncc(N2CCCC2)c(Br)c1=O)c1ccc(Cl)cc1 | -23.1
12 | Cn1cc(Cl)nc1C(O)c1ccccc1 (stereo not drawn) | 7.21
13 | CCN(CC)C(=O)C1CCCN(c2ccc([N+](=O)[O-])cc2/C=N/NC(=O)c2cccc(O)c2)C1 (stereo not drawn) | -16.9
14 | Cn1c(SCC(=O)c2cc(Cl)c(Cl)s2)nnc1-c1ccco1 | -60.5
15 | CN(Cc1ccccc1)C(=O)c1nc2ccccn2c1CNCCOc1cccnc1 | -31
16 | CCC(C)(C)n1nnnc1C(c1cc2ccc(OC)cc2[nH]c1=O)N1CCN(C2CCCCC2)CC1 (stereo not drawn) | -59.6
17 | CCOC(=O)C1CCCCN1Cc1cccc(C(F)(F)F)c1 (stereo not drawn) | 6.43
18 | CN(CC(=O)Nc1c(Cl)cccc1Cl)C(=O)c1ccncc1 | 19.4
19 | O=C(CSc1nnc(-c2cccnc2)n1-c1ccc(F)cc1)NCc1ccc2c(c1)OCO2 | -72.5
20 | OCCNc1c2c(nc3ccccc13)CCCC2 | -39
21 | O=C(Nc1ccc(F)cc1)C1CCN(C(=O)c2ccc(F)cc2)CC1 | -37.4
22 | CCN1CCN(c2ccc([N+](=O)[O-])cc2C#N)CC1 | -68.2
23 | O=C(Nc1ccc(N2CCN(C(=O)c3cccs3)CC2)cc1)c1ccco1 | 17.7
24 | CN(C)CCCNc1ccc(S(N)(=O)=O)cc1[N+](=O)[O-] | -13.1
25 | COc1ccc(CC(=O)Nc2c3c(nn2-c2cccc(Cl)c2)CS(=O)C3)cc1 (stereo not drawn) | -37.1
26 | COc1cc(/C=N/NC(=O)C2CCN(CC(O)COCc3ccccc3)CC2)ccc1O (stereo not drawn) | -78.1
27 | COc1ccc(-c2oc3ncn(Cc4ccco4)c(=N)c3c2-c2ccc(OC)cc2)cc1 | -49.4
